# Reference: PubChem BioAssay (NCATS)
# Several values for one entry are separate records, joined by “and”; a condition that tells them apart may be missing. Identical values can stand only once. Records with an inconclusive call do not appear. A call without a number means that no potency is given here. The source holds several records for some structures; these can differ, active in one and inactive in another. Values without a mark were called inactive. Activity calls are given as the source filed them. Calls follow the shape of the dose curve; as a rule, active = well fitted curve in the direction sought with a large enough effect; inconclusive = small, poorly fitted or top-dose-only effect, or another doubt; inactive = no such curve, though single readings can be large; an effect the other way counts as inactive or inconclusive.
# Assays:
# [1] = tested on: MKL-1; assay: qHTS assay to identify novel small-molecules to repurpose for Merkel cell carcinoma treatment (AID 1296009); details: MCC and control cell lines, CellTiter-Glo viability, 72 h; series mostly up to 46 µM; also: nearly all actives have a fitted effect of over 60% in size
# Summary of the method: (§1)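 Cells exposed to NPC (8-point) and MIPE (11-point) compound dilutions for 72 hr at 37 degree celsius; viability read by CellTiter-Glo luminescence, normalized to no-cell and DMSO in-plate controls.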
# [2] = tested on: MKL-2; assay: as above; details: MCC and control cell lines, CellTiter-Glo viability, 72 h; series mostly up to 46 µM
# Summary of the method: as §1
# [3] = tested on: NIH3T3; assay: as above; details: MCC and control cell lines, CellTiter-Glo viability, 72 h; series mostly up to 44.8 µM
# Summary of the method: as §1
# [4] = tested on: UISO; assay: as above; details: MCC and control cell lines, CellTiter-Glo viability, 72 h; series mostly up to 46 µM
# Summary of the method: as §1
# [5] = tested on: WaGa; assay: as above; details: MCC and control cell lines, CellTiter-Glo viability, 72 h; series mostly up to 46 µM
# Summary of the method: as §1
# [6] = tested on: C33A; assay: Primary qHTS to identify gynecologic anti-cancer compounds using libraries of approved drugs and bioactive compounds (AID 1345084); details: Gynecologic cancer cell panel viability, ATPlite luminescence, 48 h; series mostly up to 57.5 µM; also: nearly all actives have a fitted effect of over 55% in size
# Summary of the method: (§2)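 Cells, 1,000 per well, plated 16 h, then exposed 48 h at 37 C to compounds. Viability by ATPlite luminescence after 15 min at room temperature.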
# [7] = tested on: CASKI; assay: as above; details: Gynecologic cancer cell panel viability, ATPlite luminescence, 48 h; series mostly up to 57.5 µM
# Summary of the method: as §2
# [8] = tested on: Es-2; assay: as above; details: Gynecologic cancer cell panel viability, ATPlite luminescence, 48 h; series mostly up to 57.5 µM
# Summary of the method: as §2
# [9] = tested on: HeLa; assay: as above; details: Gynecologic cancer cell panel viability, ATPlite luminescence, 48 h; series mostly up to 57.5 µM
# Summary of the method: as §2
# [10] = tested on: Hek293T; assay: as above; details: Gynecologic cancer cell panel viability, ATPlite luminescence, 48 h, control line for the selectivity index; series mostly up to 57.5 µM
# Summary of the method: as §2
# [11] = tested on: JEG-3; assay: as above; details: Gynecologic cancer cell panel viability, ATPlite luminescence, 48 h; series mostly up to 57.5 µM
# Summary of the method: as §2
# [12] = tested on: PA-1; assay: as above; details: Gynecologic cancer cell panel viability, ATPlite luminescence, 48 h; series mostly up to 57.5 µM
# Summary of the method: as §2
# [13] = tested on: SKOV3; assay: as above; details: Gynecologic cancer cell panel viability, ATPlite luminescence, 48 h; series mostly up to 57.5 µM
# Summary of the method: as §2
# [14] = tested on: Tov-21-G; assay: as above; details: Gynecologic cancer cell panel viability, ATPlite luminescence, 48 h; series mostly up to 57.5 µM
# Summary of the method: as §2
# [15] = tested on: Tov112D; assay: as above; details: Gynecologic cancer cell panel viability, ATPlite luminescence, 48 h; series mostly up to 57.5 µM
# Summary of the method: as §2
# [16] = Drug repurposing screens with cells derived from glioblastoma tumor samples (AID 1345199); details: GBM patient neurospheres viability, ATP luminescence, 48 h; also: nearly all actives have a fitted effect of over 40% in size
# Summary of the method: (§3)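 Four patient lines of CD133+ GBM neurospheres were screened at several concentrations; hits were retested in those lines plus three slower-growing GBM lines, using 48-hour treatment and ATP-based viability.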
# [17] = tested on: astro; assay: as above; details: viability, ATP luminescence, 48 h; series mostly up to 45.9 µM
# Summary of the method: as §3
# [18] = tested on: OV90; assay: Primary qHTS to identify gynecologic anti-cancer compounds using libraries of approved drugs and bioactive compounds (AID 1345084); details: Gynecologic cancer cell panel viability, ATPlite luminescence, 48 h; series mostly up to 57.5 µM; also: nearly all actives have a fitted effect of over 55% in size
# Summary of the method: as §2
# [19] = tested on: CAOV3; assay: as above; details: Gynecologic cancer cell panel viability, ATPlite luminescence, 48 h; series mostly up to 57.5 µM
# Summary of the method: as §2
# [20] = at 45.9 µM (top of the series), tumour line B
# [21] = at 45.9 µM (top of the series), tumour line D
# [22] = at 46 µM (top of the series), tumour line A
# [23] = at 46.1 µM (top of the series), tumour line C
# Potency is read from the fitted curve at half-maximal effect.
compound,measurement,setting,value
CCC1(C)CC(=O)NC1=O (stereo unspecified),Potency,[1],inactive
same,Potency,[2],inactive
same,outcome,[3],inactive
same,Potency,[4],inactive
same,Potency,[5],inactive
same,Potency,[6],inactive
same,Potency,[7],inactive
same,Potency,[8],inactive
same,Potency,[9],inactive
same,Potency,[10],inactive
same,Potency,[11],inactive
same,Potency,[12],inactive
same,Potency,[13],inactive
same,Potency,[14],inactive
same,Potency,[15],inactive
same,"activity, negative = cell killing",[16]; [20],-5.39%
same,"activity, negative = cell killing",[16]; [21],-6.6%
same,"activity, negative = cell killing",[16]; [22],-18.2%
same,"activity, negative = cell killing",[16]; [23],-11.1%
same,Potency,[17],inactive
COc1ccccc1OCC(O)CN1CCN(CC(=O)Nc2c(C)cccc2C)CC1 (stereo unspecified),Potency,[1],inactive
same,Potency,[2],inactive
same,outcome,[3],inactive
same,Potency,[4],inactive
same,Potency,[5],inactive
same,Potency,[6],inactive
same,Potency,[7],inactive
same,Potency,[8],inactive
same,Potency,[9],inactive
same,Potency,[10],inactive
same,Potency,[11],inactive
same,Potency,[18],inactive
same,Potency,[12],inactive
same,Potency,[13],inactive
same,Potency,[14],inactive
same,Potency,[15],inactive
same,"activity, negative = cell killing",[16]; [20],-2.09%
same,"activity, negative = cell killing",[16]; [21],-4.68%
same,"activity, negative = cell killing",[16]; [23],-16.2%
same,Potency,[17],inactive
COc1cc2nc(N(C)CCCNC(=O)C3CCCO3)nc(N)c2cc1OC (stereo unspecified),Potency,[1],inactive
same,Potency,[2],inactive
same,outcome,[3],inactive
same,Potency,[4],inactive
same,Potency,[5],inactive
same,Potency,[6],inactive
same,Potency,[7],inactive
same,Potency,[8],inactive
same,Potency,[9],inactive
same,Potency,[10],inactive
same,Potency,[11],inactive
same,Potency,[18],inactive
same,Potency,[12],inactive
same,Potency,[13],inactive
same,Potency,[14],inactive
same,Potency,[15],inactive
same,"activity, negative = cell killing","[16]; at 20 µM (top of the series), tumour line C",-6.33%
same,"activity, negative = cell killing","[16]; at 21.2 µM (top of the series), tumour line B",-6.29%
same,"activity, negative = cell killing","[16]; at 21.2 µM (top of the series), tumour line D",7.29%
same,Potency,[17],inactive
O=C(c1ccc(F)cc1)C1CCN(CCn2c(=O)[nH]c3ccccc3c2=O)CC1,Potency,[1],inactive
same,Potency,[2],inactive
same,outcome,[3],inactive
same,Potency,[4],inactive
same,Potency,[5],inactive
same,Potency,[6],inactive
same,Potency,[7],inactive
same,Potency,[8],inactive
same,Potency,[9],inactive
same,Potency,[10],inactive
same,Potency,[11],inactive
same,Potency,[18],inactive
same,Potency,[12],inactive
same,Potency,[13],inactive
same,Potency,[14],inactive
same,Potency,[15],inactive
same,"activity, negative = cell killing",[16]; [21],-39.8%
same,"activity, negative = cell killing",[16]; [23],7.2%
same,Potency,[16]; tumour line A,3.98 µM (active)
CN(C)CCOC(c1ccccc1)c1ccccc1,Potency,[1],inactive
same,Potency,[2],inactive
same,outcome,[3],inactive
same,Potency,[4],inactive
same,Potency,[5],inactive
same,Potency,[6],inactive
same,Potency,[7],inactive
same,Potency,[8],inactive
same,Potency,[9],inactive
same,Potency,[10],inactive
same,Potency,[11],inactive
same,Potency,[18],inactive
same,Potency,[12],inactive
same,Potency,[13],inactive
same,Potency,[14],inactive
same,Potency,[15],inactive
same,"activity, negative = cell killing",[16]; [20],0.893%
same,"activity, negative = cell killing",[16]; [21],1.4%
same,"activity, negative = cell killing",[16]; [23],1.73% and -22.4%
same,Potency,[16]; tumour line A,22.4 µM (active) and 12.6 µM (active)
CC1(C)O[C@H]2CC(=O)OC[C@]23[C@H]2CC[C@@]4(C)[C@H](c5ccoc5)OC(=O)[C@H]5O[C@]54[C@]2(C)C(=O)C[C@@H]13,Potency,[1],inactive
same,Potency,[2],inactive
same,outcome,[3],inactive
same,Potency,[4],inactive
same,Potency,[5],inactive
same,Potency,[6],inactive
same,Potency,[19],inactive
same,Potency,[7],inactive
same,Potency,[8],inactive
same,Potency,[9],inactive
same,Potency,[10],inactive
same,Potency,[11],inactive
same,Potency,[18],inactive
same,Potency,[12],inactive
same,Potency,[13],inactive
same,Potency,[14],inactive
same,Potency,[15],inactive
same,"activity, negative = cell killing",[16]; [20],-1.56%
same,"activity, negative = cell killing",[16]; [21],-7.18%
same,"activity, negative = cell killing",[16]; [22],-18.9%
same,"activity, negative = cell killing",[16]; [23],3.51%
same,Potency,[17],inactive
CN(C)C(=O)C(CCN1CCC(O)(c2ccc(Cl)cc2)CC1)(c1ccccc1)c1ccccc1,Potency,[1],inactive
same,Potency,[2],18.7 µM (active)
CN1CCN(C2=Nc3cc(Cl)ccc3Nc3ccccc32)CC1,Potency,[1],inactive
same,Potency,[2],inactive
same,outcome,[3],inactive
same,Potency,[4],inactive
same,Potency,[5],inactive
same,Potency,[6],inactive
same,Potency,[7],inactive
same,Potency,[8],inactive
same,Potency,[9],inactive
same,Potency,[10],inactive
same,Potency,[11],inactive
same,Potency,[13],31.6 µM (active)
same,Potency,[14],inactive
same,Potency,[15],inactive
same,"activity, negative = cell killing",[16]; [23],1.71%
same,Potency,[16]; tumour line A,11.2 µM (active)
same,Potency,[16]; tumour line D,35.5 µM (active)
CCOC(=O)C(C)(C)Oc1ccc(Cl)cc1,Potency,[1],inactive
same,Potency,[2],inactive
same,outcome,[3],inactive
same,Potency,[4],inactive
same,Potency,[5],inactive
same,Potency,[6],inactive
same,Potency,[19],inactive
same,Potency,[7],inactive
same,Potency,[8],inactive
same,Potency,[9],inactive
same,Potency,[10],inactive
same,Potency,[11],inactive
same,Potency,[18],inactive
same,Potency,[12],inactive
same,Potency,[13],inactive
same,Potency,[14],inactive
same,Potency,[15],inactive
same,"activity, negative = cell killing",[16]; [20],-9.66%
same,"activity, negative = cell killing",[16]; [21],-5.13%
same,"activity, negative = cell killing",[16]; [23],5.62%
same,Potency,[17],inactive
CC(C)(Oc1ccc(C2CC2(Cl)Cl)cc1)C(=O)O (stereo unspecified),Potency,[1],inactive
same,Potency,[2],inactive
same,outcome,[3],inactive
same,Potency,[4],inactive
same,Potency,[5],inactive
same,Potency,[6],inactive
same,Potency,[19],inactive
same,Potency,[7],inactive
same,Potency,[8],inactive
same,Potency,[9],inactive
same,Potency,[10],inactive
same,Potency,[11],inactive
same,Potency,[18],inactive
same,Potency,[12],inactive
same,Potency,[13],inactive
same,Potency,[14],inactive
same,Potency,[15],inactive
same,"activity, negative = cell killing",[16]; [20],-9.51%
same,"activity, negative = cell killing",[16]; [21],-16.1%
same,"activity, negative = cell killing",[16]; [22],-29.3%
same,"activity, negative = cell killing",[16]; [23],6.66%
Cn1ccc2cc3c(cc21)CCN3C(=O)Nc1cccnc1,Potency,[1],inactive
same,Potency,[2],inactive
same,outcome,[3],inactive
same,Potency,[4],inactive
same,Potency,[5],inactive
same,Potency,[6],inactive
same,Potency,[19],inactive
same,Potency,[7],inactive
same,Potency,[8],inactive
same,Potency,[9],inactive
same,Potency,[10],inactive
same,Potency,[11],inactive
same,Potency,[18],inactive
same,Potency,[12],inactive
same,Potency,[13],inactive
same,Potency,[14],inactive
same,Potency,[15],inactive
CC[N+](CC)(CC)CCOc1cccc(OCC[N+](CC)(CC)CC)c1OCC[N+](CC)(CC)CC,Potency,[1],inactive
same,Potency,[2],inactive
same,outcome,[3],inactive
same,Potency,[4],inactive
same,Potency,[5],inactive
same,Potency,[6],inactive
same,Potency,[19],inactive
same,Potency,[7],inactive
same,Potency,[8],inactive
same,Potency,[9],inactive
same,Potency,[10],inactive
same,Potency,[11],inactive
same,Potency,[18],inactive
same,Potency,[12],inactive
same,Potency,[13],inactive
same,Potency,[14],inactive
same,Potency,[15],inactive
same,"activity, negative = cell killing",[16]; [20],-15.6%
same,"activity, negative = cell killing",[16]; [21],-21.5%
same,"activity, negative = cell killing",[16]; [22],-28%
same,"activity, negative = cell killing",[16]; [23],-0.854%
same,Potency,[17],inactive
